In the antibiotic and cytotoxicity screens of Wong et al. (2023):
Among all 39,000 compounds or so, about 3,300 (8.5%) were called active. What follows is part of a selection rich in actives, with near analogues and random picks from the rest.

The compounds below were run on HepG2 (assay: cytotoxicity call (relative viability < 0.9)). Settings: 10 µM.

Row | SMILES | cytotoxicity call
1 | Cc1ccc(C(=O)N(CCCN)[C@@H](c2oc3cc(Cl)ccc3c(=O)c2Cc2ccccc2)C(C)C)cc1 | active
2 | C[C@@H]1CN([C@H](C)CO)C(=O)c2cc(NS(=O)(=O)c3ccccc3)ccc2O[C@@H](C)CCCCO[C@@H]1CN(C)C(=O)NC1CCCCC1 | inactive
3 | C[C@@H]1CN([C@H](C)CO)C(=O)c2cc(NC(=O)Cc3cn(C)c4ccccc34)ccc2O[C@H]1CN(C)Cc1ccc(Cl)c(Cl)c1 | inactive
4 | C[C@H](CO)N1C[C@H](C)[C@H](CN(C)Cc2ccc(Cl)c(Cl)c2)Oc2ccc(NC(=O)CCCCCC(=O)Nc3ccccc3N)cc2CC1=O | inactive
5 | CCOC(=O)c1c(C)c(Cl)c(O)c(Cl)c1O | inactive
6 | C[C@H]1CN([C@@H](C)CO)C(=O)c2cc(NC(=O)CCCN(C)C)ccc2O[C@@H]1CN(C)S(=O)(=O)c1ccc(Cl)cc1 | inactive
7 | CC(C)NC(=O)Nc1ccc2c(c1)C(=O)N([C@@H](C)CO)C[C@H](C)[C@@H](CN(C)S(C)(=O)=O)OCCCC[C@H](C)O2 | inactive
8 | COc1ccc(S(=O)(=O)N(C)C[C@@H]2Oc3c(NC(=O)c4cc(C)nn4C)cccc3C(=O)N([C@H](C)CO)C[C@H]2C)cc1 | inactive
9 | C[C@@H]1CN([C@H](C)CO)C(=O)c2cccc(NC(=O)CCCCCC(=O)Nc3ccccc3N)c2O[C@@H]1CN(C)Cc1ccc(-c2ccccc2)cc1 | active
10 | Cc1ccc(S(=O)(=O)Nc2ccc3c(c2)C(=O)N([C@@H](C)CO)C[C@H](C)[C@@H](CN(C)C(=O)Nc2ccccc2)OCCCC[C@H](C)O3)cc1 | active
11 | Cc1noc(C)c1S(=O)(=O)N(C)C[C@@H]1Oc2ccc(NC(=O)NC(C)C)cc2CC(=O)N([C@@H](C)CO)C[C@H]1C | inactive
12 | C[C@@H]1CCCCO[C@@H](CN(C)C(=O)NC2CCCCC2)[C@@H](C)CN([C@H](C)CO)C(=O)c2cc(NC(=O)c3ccccc3)ccc2O1 | inactive
13 | C[C@@H]1CN([C@H](C)CO)C(=O)Cc2cc(NC(=O)Nc3cccc4ccccc34)ccc2O[C@H]1CN(C)Cc1ccc(-c2ccccc2)cc1 | inactive
14 | C[C@@H]1CN([C@H](C)CO)C(=O)Cc2cc(NS(=O)(=O)c3ccc(Cl)cc3)ccc2O[C@@H]1CN(C)C(=O)Nc1ccc(C(F)(F)F)cc1 | inactive
15 | CN1CCN2c3ccccc3Cc3ccccc3C2C1.Cl (stereo not given) | inactive
16 | NC(=O)[C@@]1(CCS(=O)(=O)c2ccccc2)N=C(c2ccc(OCCCO)cc2)O[C@H]1c1ccccc1 | inactive
17 | COc1ccc(C#Cc2ccc3c(c2)O[C@H](CN(C)C(=O)CN2CCOCC2)[C@@H](C)CN([C@H](C)CO)S3(=O)=O)cc1 | inactive
18 | C[C@H](CO)N1C[C@H](C)[C@@H](CN(C)C(=O)Nc2ccc(C(F)(F)F)cc2)Oc2ccc(NC(=O)Cc3cn(C)c4ccccc34)cc2CC1=O | inactive
19 | C[C@H]1CCCCO[C@H](CN(C)S(=O)(=O)c2cn(C)cn2)[C@@H](C)CN([C@@H](C)CO)C(=O)c2cc(NS(=O)(=O)c3cccs3)ccc2O1 | inactive
20 | COc1ccc(S(=O)(=O)Nc2ccc3c(c2)C(=O)N([C@@H](C)CO)C[C@H](C)[C@@H](CN(C)S(=O)(=O)c2ccc(Cl)cc2)OCCCC[C@H](C)O3)cc1 | active
21 | CCOn1ccnc1 | inactive
22 | C[C@@H]1CN([C@H](C)CO)C(=O)c2cccc(NC(=O)c3ccncc3)c2O[C@H]1CN(C)C(=O)Nc1ccc2c(c1)OCO2 | inactive

Row | SMILES | cytotoxicity call
23 | C[C@@H]1CN([C@@H](C)CO)C(=O)c2cc(NS(=O)(=O)c3ccccc3)ccc2O[C@@H](C)CCCCO[C@H]1CN(C)Cc1ccccc1 | inactive
24 | CC(C)NCCCn1c(Sc2cc3c(cc2I)OCO3)nc2c(N)ncnc21 | active
25 | C[C@@H]1CN([C@H](C)CO)C(=O)c2cc(NC(=O)Nc3ccc(C(F)(F)F)cc3)ccc2O[C@@H](C)CCCCO[C@@H]1CN(C)S(=O)(=O)c1ccc(F)cc1 | inactive
26 | COc1ccc(NC(=O)Nc2ccc3c(c2)C(=O)N([C@@H](C)CO)C[C@H](C)[C@H](CN(C)C(=O)NC2CCCCC2)OCCCC[C@@H](C)O3)cc1 | inactive
27 | CC1(C)OC(=O)C2(C(=O)O1)[C@@H](c1ccc(-c3ccc(C(F)(F)F)cc3)cc1)CC(=O)C[C@H]2c1ccccc1 | inactive
28 | C[C@H]1OC(=O)CC[C@@H](O)/C=C/[C@@H](O)[C@@H]1O | inactive
29 | C[C@@H]1CN([C@H](C)CO)C(=O)c2cc(NC(=O)C3CC3)ccc2O[C@@H]1CN(C)S(=O)(=O)c1cn(C)cn1 | inactive
30 | CC(C)N1C[C@H](CN(C)Cc2ccc(Oc3ccccc3)cc2)Oc2c(NC(=O)c3ccncc3)cccc2C1=O | inactive
31 | O=c1ccc2c[nH][nH]c-2c1 | inactive
32 | COc1ccc(S(=O)(=O)Nc2cccc3c2O[C@H](CN(C)S(=O)(=O)c2ccc(C)cc2)[C@H](C)CN([C@H](C)CO)C3=O)cc1 | inactive
33 | C[C@H]1CN([C@@H](C)CO)C(=O)Cc2cc(NS(=O)(=O)c3ccccc3)ccc2O[C@@H]1CN(C)Cc1ccc(Cl)c(Cl)c1 | active
34 | CN(C)CC#Cc1ccc([C@@H]2[C@H]3CN(C(=O)c4cccnc4)CC(=O)N3[C@H]2CO)cc1 | inactive
35 | NNC(=O)c1ccccc1O | inactive
36 | Cc1ccc(S(=O)(=O)N(C)C[C@@H]2Oc3ccc(N(C)C)cc3CC(=O)N([C@H](C)CO)C[C@H]2C)cc1 | inactive
37 | O=C(C[C@H]1C=C[C@@H](NS(=O)(=O)c2ccccc2F)[C@H](CO)O1)NCCCN1CCOCC1 | inactive
38 | C[C@@H]1CN([C@@H](C)CO)C(=O)Cc2cc(NC(=O)Cn3cnnn3)ccc2O[C@@H]1CN(C)Cc1ccc(-c2ccccc2)cc1 | inactive
39 | C[C@@H]1CC[C@@]2(OC1)O[C@H]1C[C@H]3[C@H]4C[C@@H](O)[C@H]5C[C@@H](O[C@@H]6O[C@H](CO)[C@H](O[C@@H]7O[C@H](CO)[C@@H](O)[C@H](O[C@@H]8OC[C@@H](O)[C@H](O)[C@H]8O)[C@H]7O[C@@H]7O[C@H](CO)[C@@H](O)[C@H](O)[C@H]7O)[C@H](O)[C@H]6O)[C@H](O)C[C@]5(C)[C@@H]4CC[C@]3(C)[C@H]1[C@@H]2C | active
40 | C[C@@H]1CN([C@@H](C)CO)C(=O)c2cc(NC(=O)Nc3ccc4c(c3)OCO4)ccc2O[C@@H](C)CCCCO[C@@H]1CN(C)Cc1ccc2c(c1)OCO2 | inactive
41 | C=CCOC(=O)[C@@H]1[C@H]2C(=O)O[C@H](c3ccccc3)[C@H](c3ccccc3)N2[C@H](c2ccc(OCCOC(=O)[C@H]3C[C@H]4C(=O)NCC(=O)N4[C@H]3c3cccc(OCCO)c3)cc2)[C@@]12C(=O)Nc1ccccc12 | inactive
42 | C[C@@H]1CN([C@@H](C)CO)S(=O)(=O)c2ccc(-c3cccc(C#N)c3)cc2O[C@H]1CN(C)C(=O)c1ccncc1 | inactive
43 | C[C@@H]1CN([C@@H](C)CO)C(=O)c2cc(NC(=O)NC3CCCCC3)ccc2O[C@@H](C)CCCCO[C@@H]1CN(C)S(=O)(=O)c1ccc(Cl)cc1 | inactive
44 | C[C@@H]1CN([C@H](C)CO)C(=O)Cc2cc(NC(=O)Cn3cnnn3)ccc2O[C@H]1CN(C)C(=O)Nc1ccc2c(c1)OCO2 | inactive

Row | SMILES | cytotoxicity call
45 | C[C@H](CO)N1C[C@H](C)[C@H](CN(C)C(=O)Nc2ccc(C(F)(F)F)cc2)Oc2ccc(NC(=O)NC3CCCCC3)cc2C1=O | active
46 | C[C@H]1CCCCO[C@H](CN(C)CC2CCCCC2)[C@@H](C)CN([C@@H](C)CO)C(=O)c2cc(NC(=O)Nc3cccc4ccccc34)ccc2O1 | active
47 | COc1ccc(S(=O)(=O)N(C)C[C@H]2OCCCC[C@@H](C)Oc3ccc(NC(=O)Nc4cccc5ccccc45)cc3C(=O)N([C@H](C)CO)C[C@H]2C)cc1 | inactive
48 | CN1CCN(C(=O)C[C@H]2CC[C@@H]3[C@@H](COc4ccc(NC(=O)c5ccc(F)c(F)c5)cc4C(=O)N3C)O2)CC1 | inactive
49 | COC(=O)C1C2CC3c4[nH]c5cc(OC)ccc5c4CCN3CC2CC(OC(=O)c2cc(OC)c(OC)c(OC)c2)C1OC (stereo not given) | active
50 | C[C@@H]1CCCCO[C@H](CN(C)CC2CCCCC2)[C@@H](C)CN([C@H](C)CO)C(=O)c2cc(NC(=O)NC3CCCCC3)ccc2O1 | inactive
51 | C[C@@H]1CN([C@H](C)CO)C(=O)c2cc(NC(=O)Nc3cccc4ccccc34)ccc2O[C@@H]1CN(C)Cc1ccc(C(=O)O)cc1 | inactive
52 | COc1ccc(CN(C)C[C@H]2Oc3c(NC(=O)c4ccc(-c5nccs5)cc4)cccc3C(=O)N([C@H](C)CO)C[C@@H]2C)cc1 | inactive
53 | CO[C@@H]1CN(C)C(=O)c2cc(NC(=O)Nc3ccccc3F)ccc2OC[C@H](C)N(CCC(F)(F)F)C[C@@H]1C | inactive
54 | COc1ccc(-c2cc(=O)c3c(O)c(OC)c(O[C@H]4O[C@H](CO[C@@H]5O[C@@H](C)[C@H](O)[C@@H](O)[C@H]5O)[C@@H](O)[C@H](O)[C@H]4O)cc3o2)cc1 | inactive
55 | Cc1cccc(S(=O)(=O)N2C[C@H](O)COC[C@H]3O[C@H](CC(=O)NCCCN4CCOCC4)CC[C@@H]32)c1 | inactive
56 | COc1ccc(S(=O)(=O)Nc2ccc3c(c2)C(=O)N([C@H](C)CO)C[C@@H](C)[C@H](CN(C)Cc2ccc(Oc4ccccc4)cc2)O3)cc1 | active
57 | C[C@@H]1CN([C@@H](C)CO)C(=O)c2cccc(NS(=O)(=O)c3ccccc3)c2O[C@@H]1CN(C)Cc1ccncc1 | inactive
58 | Cc1noc(C)c1S(=O)(=O)Nc1cccc2c1O[C@H](CN(C)Cc1ccc(C(=O)O)cc1)[C@H](C)CN([C@H](C)CO)C2=O | active
59 | O=C(C[C@H]1CC[C@H]2[C@@H](COC[C@@H](O)CN2C(=O)Nc2ccc(Cl)cc2)O1)NC1Cc2ccccc2C1 | active
60 | O=C(O)CC[C@H]1CCCCN1 | inactive
61 | COc1ccc(NC(=O)N(C)C[C@H]2OCCCC[C@H](C)Oc3ccc(NC(=O)Cc4ccccc4)cc3C(=O)N([C@H](C)CO)C[C@H]2C)cc1 | inactive
62 | C[C@H]1CN([C@@H](C)CO)C(=O)c2cc(NS(=O)(=O)c3cccs3)ccc2O[C@@H]1CN(C)S(=O)(=O)c1ccc(F)cc1 | inactive
63 | C[C@@H]1CCCCO[C@H](CN(C)C(=O)NC2CCCCC2)[C@H](C)CN([C@@H](C)CO)C(=O)c2cc(NC(=O)c3ccccc3)ccc2O1 | inactive
64 | CC(C)NC(=O)Nc1cccc2c1O[C@@H](CN(C)Cc1ccc(C(=O)O)cc1)[C@H](C)CN([C@H](C)CO)C2=O | inactive
65 | COc1ccc(CN(C)C[C@H]2OCCCC[C@H](C)Oc3ccc(NC(=O)NC4CCCCC4)cc3C(=O)N([C@@H](C)CO)C[C@H]2C)cc1 | active
